Experimental data from the supplement of paper PMC10646978.
± gives the standard deviation.

Key:
Settings in all cases: modulator concentration 10 µM
[1] = test system: RAW-Dual (murine macrophage reporter line); assay: NF-kB reporter (SEAP) activity fold change vs agonist alone; higher = enhanced NF-kB activity
Method in brief: (§1)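 RAW-Dual murine macrophage reporter cells were plated at 50 000 per well in 384-well plates, pin-transferred compound to 10 μM final, and pre-incubated for 1 hour at 37 °C before a PRR agonist was added and the cells incubated overnight. NF-κB activity was read from supernatant SEAP with QUANTI-Blue at 620 nm absorbance, and IRF activity from Lucia luciferase with QUANTI-Luc by luminescence. Each signal was expressed as fold change by dividing by the mean agonist-only control on the same plate. Two replicate plates were averaged, with errors obtained by propagation.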

[2] = test system: RAW-Dual (murine macrophage reporter line); assay: IRF reporter (Lucia luciferase) activity fold change vs agonist alone; higher = enhanced IRF activity
Method in brief: as §1

[3] = test system: RAW-Dual (murine macrophage reporter line); assay: viability score (confluency relative to resting cells, overnight) (fraction); higher = more viable, active = viable (0.7 or more)
Method in brief: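 In 384-well plates, RAW-Dual macrophages received compound at a final 10 μM overnight. Two confluency masks were then made with IncuCyte software from IncuCyte images of all imaged wells. The viability score is defined as confluency relative to resting cells. Passing the cutoff required both masks to lie above 70% of resting cells.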

[4] = agonist: CpG ODN 1826 0.5 ug/mL

Compound | NF-kB reporter [1, 4] | NF-kB reporter ([1]; agonist: LPS 0.1 ug/mL) | NF-kB reporter ([1]; agonist: MPLA […]) | IRF reporter ([2]; agonist: 3'3'-cGAMP 10 ug/mL) | IRF reporter ([2]; agonist: LPS 0.1 ug/mL) | IRF reporter ([2]; agonist: MPLA […]) | viability score [3]
COc1ccc(CC(=O)N2CCC(N3CCC(OC)CC3)CC2)cc1OC | 0.965 ± 0.063 | 1.09 ± 0.087 | 0.893 ± 0.041 | 0.949 ± 0.05 | 1.02 ± 0.11 | 1.08 ± 0.35 | 0.974 (active)
CC1C(=O)N2CCCc3cc(S(=O)(=O)N4CCN(c5cccc(Cl)c5)CC4)cc1c32 (centres undefined) | 0.755 ± 0.24 | 0.894 ± 0.073 | 0.971 ± 0.052 | 0.598 ± 0.044 | 1.2 ± 0.23 | 1.22 ± 0.37 | 0.996 (active)
CN1CCC(COc2cnc(-c3cccc(Cn4nc(-c5cccc(C#N)c5)ccc4=O)c3)nc2)CC1 | 0.884 ± 0.28 | 1 ± 0.055 | 1.06 ± 0.082 | 0.713 ± 0.04 | 1.11 ± 0.14 | 1.37 ± 0.36 | 0.625 (inactive)
COc1ccc(CNc2nc(N3CCC[C@H]3CO)ncc2C(=O)NCc2ncccn2)cc1Cl | 0.245 ± 0.011 | 0.629 ± 0.12 | 0.771 ± 0.043 | 1.51 ± 0.23 | 1.39 ± 0.4 | 1.23 ± 0.36 | 1 (active)
O=C(O)C=C(CC(=O)O)C(=O)O | 1.02 ± 0.084 | 1.05 ± 0.074 | 0.946 ± 0.021 | 0.996 ± 0.12 | 0.971 ± 0.038 | 0.983 ± 0.092 | 1 (active)
O=C(O)C=Cc1ccc(S(=O)(=O)NCc2cccnc2)cc1 | 0.751 ± 0.077 | 0.82 ± 0.049 | 1.02 ± 0.091 | 1.02 ± 0.062 | 1.46 ± 0.098 | 1.72 ± 0.19 | 1.01 (active)
O=C(Nc1ccccn1)c1ccc(OCC2CCCO2)nc1 (centres undefined) | 1.12 ± 0.064 | 1.02 ± 0.077 | 1 ± 0.031 | 0.936 ± 0.077 | 1.04 ± 0.059 | 1.04 ± 0.1 | 0.997 (active)
CC12CCC3c4ccc(O)cc4CCC3C1CC(O)C2O (centres undefined) | 1.17 ± 0.28 | 1.28 ± 0.075 | 1.24 ± 0.093 | 0.596 ± 0.022 | 1.39 ± 0.16 | 1.44 ± 0.14 | 0.97 (active)
Cc1cn(C2C=CC(CO)O2)c(=O)[nH]c1=O (centres undefined) | 1.02 ± 0.15 | 0.902 ± 0.27 | 0.981 ± 0.06 | 0.886 ± 0.041 | 1.04 ± 0.27 | 1.04 ± 0.2 | 0.984 (active)
CC(=O)Nc1c(-c2ccc3ccccc3c2)nc2ccccn12 | 1.37 ± 0.33 | 0.942 ± 0.079 | 1.07 ± 0.11 | 0.949 ± 0.032 | 1.14 ± 0.15 | 1.16 ± 0.14 | 0.995 (active)
CN1CCN(c2c(F)cc3c(=O)c(C(=O)O)cn4c3c2OCN4C)CC1 | 1.2 ± 0.34 | 1.09 ± 0.093 | 0.971 ± 0.099 | 0.958 ± 0.039 | 1.26 ± 0.15 | 1.25 ± 0.12 | 0.995 (active)
CC1(C)CC(=O)C2=C(C1)OC(N)=C(C#N)C21CCCC1 | 1.04 ± 0.18 | 0.94 ± 0.08 | 0.933 ± 0.072 | 0.91 ± 0.025 | 1.13 ± 0.15 | 1.3 ± 0.13 | 1 (active)
CNCCC=C1c2ccccc2CCc2ccccc21.Cl | 0.45 ± 0.07 | 1.14 ± 0.21 | 1.8 ± 0.13 | 0.41 ± 0.014 | 1.11 ± 0.24 | 1.99 ± 0.4 | 0.293 (inactive)
Cc1ccc(CNC(=O)C(=O)NC2CCCCC2)cc1 | 1 ± 0.094 | 0.956 ± 0.11 | 0.963 ± 0.091 | 0.97 ± 0.025 | 1.46 ± 0.2 | 1.11 ± 0.21 | 1.01 (active)
Nc1ncnc2c1ncn2[C@@H]1O[C@H](CO)[C@@H](O)[C@@H]1O | 1.15 ± 0.095 | 0.941 ± 0.047 | 1.02 ± 0.053 | 0.953 ± 0.067 | 0.983 ± 0.077 | 1.02 ± 0.12 | 0.991 (active)
CN(C)c1nc(CNS(C)(=O)=O)nc(N2CCCCC2)n1 | 1 ± 0.092 | 1.08 ± 0.091 | 1.03 ± 0.044 | 0.991 ± 0.044 | 1.03 ± 0.071 | 0.965 ± 0.21 | 1 (active)
O=C(NN=Cc1cccc(Cl)c1Cl)c1cc(O)cc(O)c1 | 1.02 ± 0.084 | 0.918 ± 0.092 | 1.07 ± 0.1 | 0.934 ± 0.079 | 1.19 ± 0.22 | 1.3 ± 0.22 | 1.04 (active)
COc1ccc(NC(=O)CN2C(=O)c3ccccc3C2=O)c([N+](=O)[O-])c1 | 0.798 ± 0.064 | 0.948 ± 0.087 | 0.989 ± 0.11 | 0.963 ± 0.048 | 1.29 ± 0.082 | 1.36 ± 0.13 | 1.01 (active)
CC(C)c1ccc(N(CC(=O)NCCSCc2ccc(Cl)cc2)S(C)(=O)=O)cc1 | 0.597 ± 0.058 | 0.909 ± 0.076 | 0.918 ± 0.08 | 0.588 ± 0.04 | 1.14 ± 0.066 | 1.07 ± 0.13 | 1.01 (active)
C=CCn1c(-c2ccc(OC)cc2)cnc1SCC(=O)N1CCc2ccccc21 | 0.967 ± 0.12 | 1.06 ± 0.09 | 1.09 ± 0.18 | 0.927 ± 0.1 | 1.03 ± 0.062 | 0.962 ± 0.11 | 1 (active)
CCC(=O)c1ccc(N2CCCCCC2)c(F)c1 | 0.864 ± 0.067 | 0.96 ± 0.074 | 1.14 ± 0.16 | 1 ± 0.048 | 1.61 ± 0.1 | 2.1 ± 0.18 | 0.982 (active)
CN1CCN(CC(=O)N2c3ccccc3C(=O)Nc3cccnc32)CC1.Cl.Cl | 1.49 ± 0.35 | 1.03 ± 0.1 | 1.15 ± 0.077 | 0.96 ± 0.036 | 1.08 ± 0.12 | 1.06 ± 0.15 | 0.984 (active)
CCOC(=O)C1=C(C)NC(C)=C(C(=O)OCC)C1c1ccc(Cl)cc1 | 0.3 ± 0.023 | 0.27 ± 0.019 | 0.748 ± 0.026 | 0.743 ± 0.061 | 0.636 ± 0.084 | 1.67 ± 0.2 | 0.187 (inactive)
Fc1ccc(CN2CCc3c([nH]c4ccccc34)C2)c(F)c1 | 0.636 ± 0.051 | 0.378 ± 0.05 | 0.62 ± 0.082 | 0.909 ± 0.029 | 1.32 ± 0.2 | 1.21 ± 0.16 | 0.212 (inactive)
O=S(=O)(c1ccc(Cl)cc1)N1CCN(C2CC3CCC2C3)CC1 (centres undefined) | 0.926 ± 0.062 | 0.994 ± 0.061 | 0.972 ± 0.068 | 1.02 ± 0.037 | 1.42 ± 0.14 | 1.24 ± 0.13 | 0.984 (active)
Oc1nc(O)nc(N(c2ccccc2)c2ccccc2)n1 | 1.18 ± 0.095 | 1.02 ± 0.098 | 1.02 ± 0.09 | 1 ± 0.13 | 1.09 ± 0.15 | 1.08 ± 0.29 | 1 (active)
Cn1nc2c(c1CNS(=O)(=O)CCC(F)(F)F)CCC2 | 0.93 ± 0.077 | 0.805 ± 0.064 | 1.17 ± 0.15 | 1.01 ± 0.049 | 1.32 ± 0.2 | 1.41 ± 0.49 | 0.981 (active)
